# Test results reported in PMC4336329 (PLoS ONE, 2015).
# Hit rate of the full screen: of about 310,000 compounds, about 14,000 (4.5%) showed an effect of 50% or more. Effects have a minus sign here. The entries come from a sample that favours strong results as a whole.
# Biological target: human ether-à-go-go-related gene (hERG) potassium channel (human, UniProt Q12809)
# Assay: primary screen, population patch clamp on CHO cells stably expressing hERG; higher = less effect of the substance
# 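Note: peak tail current of the secondary pulse compared with the same well before compound.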
# human ether-à-go-go-related gene (hERG) potassium channel, sequence (Q12809 whole entry, looked up): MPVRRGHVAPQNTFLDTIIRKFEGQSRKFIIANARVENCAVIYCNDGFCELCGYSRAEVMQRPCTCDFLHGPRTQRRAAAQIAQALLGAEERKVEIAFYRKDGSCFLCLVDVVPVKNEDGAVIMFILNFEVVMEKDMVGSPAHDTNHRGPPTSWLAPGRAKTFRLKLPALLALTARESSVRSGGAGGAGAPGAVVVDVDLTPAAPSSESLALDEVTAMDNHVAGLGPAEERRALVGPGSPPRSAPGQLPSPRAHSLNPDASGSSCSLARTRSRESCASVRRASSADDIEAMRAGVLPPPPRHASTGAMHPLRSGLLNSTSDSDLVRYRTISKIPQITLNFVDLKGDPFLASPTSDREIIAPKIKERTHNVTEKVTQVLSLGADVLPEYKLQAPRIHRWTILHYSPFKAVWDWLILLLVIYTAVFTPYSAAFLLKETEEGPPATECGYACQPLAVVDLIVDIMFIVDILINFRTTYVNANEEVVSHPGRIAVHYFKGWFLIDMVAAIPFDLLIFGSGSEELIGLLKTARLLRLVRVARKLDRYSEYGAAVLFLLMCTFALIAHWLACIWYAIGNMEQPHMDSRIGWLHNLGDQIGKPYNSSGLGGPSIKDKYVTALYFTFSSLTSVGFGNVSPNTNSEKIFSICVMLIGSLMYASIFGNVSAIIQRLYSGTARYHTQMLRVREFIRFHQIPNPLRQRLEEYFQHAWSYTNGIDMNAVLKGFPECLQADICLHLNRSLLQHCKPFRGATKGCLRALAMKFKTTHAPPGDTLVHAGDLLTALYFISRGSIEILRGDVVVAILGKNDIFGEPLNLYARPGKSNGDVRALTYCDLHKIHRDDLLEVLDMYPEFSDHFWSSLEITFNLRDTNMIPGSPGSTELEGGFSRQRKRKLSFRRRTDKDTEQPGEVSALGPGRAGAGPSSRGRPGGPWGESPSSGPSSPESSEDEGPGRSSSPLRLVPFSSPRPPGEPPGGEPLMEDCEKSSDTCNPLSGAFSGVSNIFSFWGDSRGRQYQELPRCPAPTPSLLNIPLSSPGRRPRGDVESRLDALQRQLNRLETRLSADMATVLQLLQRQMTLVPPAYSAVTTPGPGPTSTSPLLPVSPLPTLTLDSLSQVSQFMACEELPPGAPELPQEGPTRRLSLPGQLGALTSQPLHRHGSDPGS
row,Compound,"hERG current change (%, negative = inhibition) at 10uM [%]"
1,COc1ccccc1CNC1CCN(Cc2ccccc2)CC1,-3.89
2,C/C(=N\NC(=O)CSc1nc(C)cc(C)n1)c1ccc2c(c1)OCCO2,18.3
3,Cl.N#Cc1ccc(OCC(=O)N2CCN(Cc3ccc4c(c3)OCO4)CC2)cc1,-68.1
4,O=C(CCc1nnc2n(Cc3ccc(Cl)cc3)c(=O)c3ccccc3n12)NCCCN1CCOCC1,-59.9
5,CC1SC2(CN3CCC2CC3)NC1=O (stereo not drawn),18
6,C=CCc1ccccc1OCC(O)CN1CCN(C(=O)OCC)CC1.Cl (stereo not drawn),-11.3
7,CN(c1ccc(C(=O)N2CCCCC2)cc1)S(=O)(=O)c1ccccc1,-10.8
8,CCCCCCCCCCOC(=O)Cn1c(COc2cccc(C)c2)[n+](C)c2ccccc21.[Cl-],-76
9,COc1ccccc1N1CCN(CC(=O)Nc2cccc(F)c2)CC1,-28.1
10,COc1ccc(C(=O)C[n+]2cc(-c3ccc(OC)cc3)n3c2CCCC3)cc1.[Br-],-10.1
11,c1ccc(Oc2cccc(OCCCCN3CCCC3)c2)cc1,-78.3
12,CCOc1ccc(N2CC(C(=O)NCCCN3CCOCC3)CC2=O)cc1 (stereo not drawn),-5.47
13,CC1CCCC(C)N1C(=O)CSc1nnnn1Cc1ccccc1 (stereo not drawn),-3.54
14,COc1ccc(S(=O)(=O)N2CCN(Cc3cccc([N+](=O)[O-])c3)CC2)cc1,-87.4
15,Cn1c(N)c(C(=O)NCc2ccccc2Cl)sc1=S,18
16,CCCCNC(=O)CC1N=C2c3ccccc3N=C(SCC(=O)Nc3cccc(C)c3)N2C1=O (stereo not drawn),-52.6
17,O=C(NN1C(=O)C2C3C=CC(C4CC34)C2C1=O)c1ccccc1Cl (stereo not drawn),0.861
18,C=CCN1C(=O)c2ccc(C(=O)N3CCN(S(=O)(=O)c4ccccc4Br)CC3)cc2C1=O,-41.2
19,O=C(NC1=NCCS1)c1cc2ccccc2o1,-23.8
20,COc1ccc(Cn2c(=N)c(C(=O)NCC3CCCO3)cc3c(=O)n4ccccc4nc32)cc1 (stereo not drawn),-82.2
21,COC(=O)C1=CN(CCCN2CCCC2=O)C=C(C(=O)OC)C1c1ccccc1C(F)(F)F,-57.1
22,CC(C)n1c(N2CCN(C(=O)NCc3ccccc3)CC2)nc2ccccc21,-59.2
23,O=[N+]([O-])c1ccccc1/C=C/C=N/Nc1nc(N2CCCCC2)nc(N2CCCCC2)n1,-12.2

row,Compound,"hERG current change (%, negative = inhibition) at 10uM [%]"
1,CCn1c(SC)nnc1-c1ccc(S(=O)(=O)N2CCCCC2)cc1,-12.1
2,CN1C(C(=O)NCCc2cccs2)CC2Cn3c(nc4ccccc43)C21 (stereo not drawn),-27.3
3,CC1(c2ccccc2Cl)NC(=O)N(CC(=O)Nc2ccc(N3CCCCC3)cc2)C1=O (stereo not drawn),-21.9
4,CC(=O)Nc1ccc(NC(=O)C2CC(=O)N(c3cccc(C)c3C)C2)cc1 (stereo not drawn),9.48
5,COc1ccc(CSc2nncn2N)cc1Br,4.98
6,O=C(CSc1nnc(CNc2ccc(F)cc2)o1)N1c2ccccc2Sc2ccccc21,11
7,CC(C)C(=O)NC(c1ccccc1Cl)c1c(O)ccc2ccccc12 (stereo not drawn),7.79
8,CN1CCN(C(=O)Nc2ccccc2)CC1.O=C(O)C(=O)O,23.2
9,CCOC(=O)Cc1csc(NC(=O)C(NC(=O)C2CCC(C)CC2)C(C)C)n1 (stereo not drawn),23.5
10,CCN1CCN(c2ccc(NC(=O)c3ccc4c(c3)OCO4)cc2)CC1,-54.5
11,COc1ccccc1CNC(=O)C1CC2Cn3c(nc4cc(C)c(C)cc43)C2N1C (stereo not drawn),-27
12,O=C(NC1CC2CCCC(C1)N2Cc1cccs1)N1CCOCC1 (stereo not drawn),-6.2
13,Cc1cc(=O)[nH]c(NN)n1,6.39
14,CCOc1ccccc1CNC(=O)c1ccc2nc(N3CCOCC3)sc2c1,-47.5
15,Cc1cc(=O)oc2c(C)c(OC(C)C(=O)NC3CCN(Cc4ccccc4)CC3)ccc12 (stereo not drawn),-48.1
16,CCc1ccc(OCC(=O)NNC(=O)C2CCN(c3ncnc4sc(C)c(C)c34)CC2)cc1,-45.3
17,Cc1nc(Nc2nc(-c3ccccc3)cc(=O)[nH]2)nc2ccccc12,-3.73
18,CC(=O)c1cccc(-n2nnnc2SCC(=O)Nc2cccc(NC(=O)c3ccco3)c2)c1,-60.7
19,Cc1cc(C(=O)NN)c(C)o1,10.3
20,COc1ccc(C(=O)C2CCN(CC(=O)NCc3ccccc3)CC2)cc1,-46.3
21,Cc1ccc(Cn2nc(C)c(NC(=O)CSc3nc4c(c(C(F)(F)F)n3)CCc3ccccc3-4)c2C)cc1,13.1
22,CCCC(c1nnnn1C(C)(C)C)N1CCN(C(=O)c2ccco2)CC1.Cl (stereo not drawn),-12.8
